In PubChem BioAssay:
Results filed as inconclusive are left out. Activity calls are given as the source filed them.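 How the source made its calls, unless noted: active means normalized viability below 100% at a tested concentration; inactive means the rest.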

Columns and labels:
[1] = growth inhibition of DIPG glioma cells, dose response, cell-based, SU-DIPG-XVII, MIPE5.0, CellTiter-Glo, qHTS (AID 1347060; cut-off not given, nearly all actives have AC50 up to about 26 µM;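 on AC50: cells exposed to compound for 48 hours before viability readout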); conditions: SU-DIPG-XVII viability, CellTiter-Glo ATP luminescence
[2] = SU-DIPG-XXV glioma cell viability, MIPE5.0 library, qHTS (AID 1347068; cut-off not given, nearly all actives have IC50 up to about 30 µM;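 on IC50: cells exposed to compound for 48 hours before viability readout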)
[3] = liver-stage malaria parasite growth inhibition, primary screen, cell-based, HepG2, luciferase luminescence, HepG2 viability (AID 624349; in the data active means parasite load remaining mostly below about 12%, no sharp cut-off; inactive means mostly above about 10%;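 further: 100% = mean of DMSO negative control wells on the same plate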); conditions: P. berghei liver stage in HepG2, luciferase luminescence, concentration not given here; parasite load remaining: stronger effect = lower value; viability: measured here: HepG2 viability without parasites
[4] = JHH-DIPG-1 glioma cell viability, MIPE5.0 library, CellTiter-Glo luminescence, qHTS (AID 1347067; cut-off not given, nearly all actives have AC50 up to about 26 µM;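 further: cells exposed to compound for 48 hours before readout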); conditions: JHH-DIPG-1 glioma viability, CellTiter-Glo ATP luminescence
[5] = sensitizers of A549 cells to miR-34 induction, primary screen, imaging, A549 dox-inducible miR-34, nuclei and caspase counts (AID 1347080;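 active means compounds whose cell count with miR-34 switched on is under 0.7 times the count with it off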); conditions: A549 miR-34 inducible, Hoechst nuclei count, 48 h
[6] = survival rescue of mitochondrial mutant cells in low glucose, primary screen, MELAS cybrids, Rieske KO mouse fibroblasts, CellTiter-Glo (AID 1508586;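 active means mean z-score across replicates of 1.96 or higher in either the MELAS or the Rieske mutant cell line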;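 further: z relative to plate mean and SD of compound and empty wells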)
[7] = ovarian cancer cell viability with rucaparib, profiling panel, oncology-focused library, rucaparib conditional (AID 1508598); conditions: patient-derived ovarian cancer cells, CellTiter-Glo viability, 144 h, stronger effect = lower value

CNC(=O)c1cc(Oc2ccc3nc(N[C@@H]4CCCC[C@H]4O)sc3c2)ccn1
inactive: outcome [1] | outcome [2]

N#Cc1cc2cc(CN3CCC(Nc4ncnc5sc(CC(F)(F)F)cc45)CC3)c(O)cc2n1Cc1cn[nH]c1
active: AC50 [1] 29.5 µM | IC50 [2] 20.9 µM

CC(C)n1cnc2c(NCCCCCCNC(=O)OC(C)(C)C)nc(NCCO)nc21
102%: viability [3]
active: AC50 [1] 23.5 µM | AC50 [4] 18.6 µM
inactive: parasite load remaining [3] 47.6%

CC(C)(O)CNc1ncc(-c2ccnc(Nc3ccncc3)n2)c(CC2CC2)n1
active: AC50 [1] 16.6 µM | AC50 [4] 16.6 µM | IC50 [2] 23.5 µM

C[C@@H]1CC(=O)Nc2cccc(-c3ccc4c(c3)c(-c3cnn(C)c3)nn4C)c2N1
inactive: outcome [1] | outcome [2]

Cc1nc2cccc(N)c2c(=O)n1C1CCC(=O)NC1=O (stereo not given)
inactive: outcome [1] | outcome [4] | outcome [2]

COC(=O)C1=C(C)NC(c2ncc(F)cc2F)=N[C@@H]1c1ccc(F)cc1Cl
inactive: outcome [1] | outcome [2]

O=C(/C=C/c1ccc(Cl)cc1)N1CCC2(CC1)CN(Cc1ccc(Cl)c(Cl)c1)C(=O)O2
active: AC50 [1] 18.6 µM
inactive: outcome [2]

CN1C[C@@H]2c3ccccc3Oc3ccc(Cl)cc3[C@H]2C1
6350: cell count ([5]; measured here: total cells with miR-34 induction, stronger effect = lower value)
7170: cell count ([5]; measured here: total cells without miR-34 induction)
0.514: z-score ([6]; Rieske KO mouse fibroblast survival, CellTiter-Glo 72 h)
1.23: fold change ([5]; measured here: relative caspase fold change +Dox/-Dox)
inactive: outcome [1] | outcome [4] | outcome [2] | fold change ([5]; stronger effect = lower value, cell number ratio, induced over uninduced) 0.885 | z-score ([6]; MELAS cybrid survival, CellTiter-Glo 48 h, stronger effect = higher value) -0.348

CC[C@H](C)[C@@H]([C@@H](CC(=O)N1CCC[C@H]1[C@H](OC)[C@@H](C)C(=O)N[C@@H](Cc1ccccc1)c1nccs1)OC)N(C)C(=O)[C@@H](NC(=O)[C@H](C(C)C)N(C)C)C(C)C
inactive: outcome [1]
active: IC50 [2] 0.00417 µM

COc1cc2c3c(n(CCCN4CCOCC4)c(=O)c2cc1OC)-c1cc2c(cc1C3=O)OCO2
inactive: outcome [2]
active: AC50 [1] 0.0417 µM | AC50 [4] 8.33 µM

COc1cc(C(N)=O)ccc1NC(=O)[C@@H]1N[C@@H](CC(C)(C)C)[C@@]2(C(=O)Nc3cc(Cl)ccc32)[C@H]1c1cccc(Cl)c1F
active: AC50 [1] 23.5 µM | AC50 [4] 23.5 µM | IC50 [2] 16.6 µM

CC(C)(c1ccc(OCC(O)CO)cc1)c1ccc(OCC(O)CCl)cc1 (stereo not given)
inactive: outcome [1] | outcome [4] | outcome [2]

Cc1cc(CS(=O)(=O)c2ccccc2)cc(OCc2ccc(CN3CCC[C@@H]3CO)cc2)c1
inactive: outcome [4] | outcome [2] | viability ([7]; at 0.000305 µM, OCI-C5x cells, with rucaparib 10 µM, 100% = cells with rucaparib alone) 111% | viability ([7]; at 0.000305 µM, OCI-C5x cells, without rucaparib) 109% | viability ([7]; at 0.000305 µM, OCI-P5x cells, without rucaparib) 106% | viability ([7]; at 0.00122 µM, OCI-C5x cells, with rucaparib 10 µM, 100% = cells with rucaparib alone) 113% | viability ([7]; at 0.00122 µM, OCI-C5x cells, without rucaparib) 120% | viability ([7]; at 0.00122 µM, OCI-P5x cells, with rucaparib 20 µM, 100% = cells with rucaparib alone) 103% | viability ([7]; at 0.00122 µM, OCI-P5x cells, without rucaparib) 108% | viability ([7]; at 0.00488 µM, OCI-C5x cells, with rucaparib 10 µM, 100% = cells with rucaparib alone) 111% | viability ([7]; at 0.00488 µM, OCI-C5x cells, without rucaparib) 127% | viability ([7]; at 0.00488 µM, OCI-P5x cells, without rucaparib) 107% | viability ([7]; at 0.0195 µM, OCI-C5x cells, with rucaparib 10 µM, 100% = cells with rucaparib alone) 116% | viability ([7]; at 0.0195 µM, OCI-C5x cells, without rucaparib) 116% | viability ([7]; at 0.0195 µM, OCI-P5x cells, with rucaparib 20 µM, 100% = cells with rucaparib alone) 107% | viability ([7]; at 0.0195 µM, OCI-P5x cells, without rucaparib) 103% | viability ([7]; at 0.0781 µM, OCI-C5x cells, with rucaparib 10 µM, 100% = cells with rucaparib alone) 123% | viability ([7]; at 0.0781 µM, OCI-C5x cells, without rucaparib) 125% | viability ([7]; at 0.0781 µM, OCI-P5x cells, without rucaparib) 108% | viability ([7]; at 0.313 µM, OCI-C5x cells, with rucaparib 10 µM, 100% = cells with rucaparib alone) 116% | viability ([7]; at 0.313 µM, OCI-C5x cells, without rucaparib) 111% | viability ([7]; at 0.313 µM, OCI-P5x cells, with rucaparib 20 µM, 100% = cells with rucaparib alone) 106% | viability ([7]; at 0.313 µM, OCI-P5x cells, without rucaparib) 109% | viability ([7]; at 1.25 µM, OCI-C5x cells, with rucaparib 10 µM, 100% = cells with rucaparib alone) 117% | viability ([7]; at 1.25 µM, OCI-C5x cells, without rucaparib) 123% | viability ([7]; at 1.25 µM, OCI-P5x cells, without rucaparib) 105% | viability ([7]; at 5 µM, OCI-C5x cells, with rucaparib 10 µM, 100% = cells with rucaparib alone) 127% | viability ([7]; at 5 µM, OCI-C5x cells, without rucaparib) 122%
active: AC50 [1] 26.3 µM | viability ([7]; at 0.000305 µM, OCI-P5x cells, with rucaparib 20 µM, 100% = cells with rucaparib alone) 97% | viability ([7]; at 0.00488 µM, OCI-P5x cells, with rucaparib 20 µM, 100% = cells with rucaparib alone) 99.4% | viability ([7]; at 0.0781 µM, OCI-P5x cells, with rucaparib 20 µM, 100% = cells with rucaparib alone) 99.2% | viability ([7]; at 1.25 µM, OCI-P5x cells, with rucaparib 20 µM, 100% = cells with rucaparib alone) 99.2% | viability ([7]; at 5 µM, OCI-P5x cells, with rucaparib 20 µM, 100% = cells with rucaparib alone) 95.9% | viability ([7]; at 5 µM, OCI-P5x cells, without rucaparib) 99.8%
